Structures are written as SMILES. “And” between values parts separate entries of the source, which are not always exact repeats. Equal entries are not always repeated. Results filed as inconclusive are left out. Entries that show only a call come without a potency. The source made the active and inactive calls. Calls come from the whole dose curve; as a rule, active = well fitted cell-killing curve with a large enough effect; inconclusive = small, poorly fitted or top-dose-only effect; inactive = no such curve, though single readings can be large or run the other way.
Potency is the fitted concentration of half-maximal effect.

The nature of this assay: Cell Viability - LYMP2-001 (AID 921). Note: nearly all actives have a fitted effect of over 70% in size. Particulars: LYMP2-001 lymphoblastoid cell viability; series mostly up to 92.2 µM. The source says:
NIH Chemical Genomics Center [NCGC]
NIH Molecular Libraries Screening Centers Network [MLSCN]
National Institutes of Environmental Health Sciences [NIEHS]
National Toxicology Program [NTP]
We have developed a 1536-well cell-based assay for quantitative high throughput screening (qHTS) against a number of cell lines to determine in vitro cytotoxicity of small molecules. This particular assay uses a human lymphoblastoid cell line (LYMP2-001) purchased from Coriell Institute for Medical Research.
NCGC Assay Protocol Summary:
The CellTiter-Glo luminescent cell viability assay (Promega) is a homogeneous method to measure the number of viable cells in culture. The end point readout of this assay is based on quantitation of intracellular ATP, an indicator of metabolic activity, using the luciferase reaction. Luciferase catalyzes the oxidation of beetle Luciferin to oxyluciferin and light in the presence of ATP. The luminescent signal is proportional to amount of ATP present.
Using the CellTiter-Glo luminescent cell viability assay, the amount of cellular ATP was measured in the lymphoblastoid cell line with complete culture medium following compound treatment for 24 hours. The assay was performed in opaque white Kalypsys 1536-well plates. In the screen, tetraoctylammonium bromide was used as positive control. Library compounds were measured for their ability to cause acute toxicity in the cell line, as reflected by a decrease in intracellular ATP levels, in a concentration-dependent manner. […] AC50 values were determined from concentration-response data modeled with the standard Hill equation.
qHTS protocol for CellTiter Glo lymphoblastoid cellular assay
[Step] [Parameter] [Value] [Description]
1. Reagent; 5 uL; 2500 lymphoblastoid cells/well
2. Time; 5 hr; 37 C incubation
4. Controls; 23 nL; Tetraoctylammonium bromide 6.4pM to 92 uM
5. Time; 24 hr; 37 C incubation
6. Reagent; 5 uL; CellTiter Glo reagent
7. Time; 30 min; Room Temperature
8. Detection; Luminescence; Viewlux plate reader
Keywords: cell viability, cytotoxicity, lymphoblastoid cell line, luminescence, NTPHTS, NTPHTS_NCGC, NIEHS, DSSTox, MLSMR, MLSCN, NIH Roadmap, qHTS, NCGC
As to `CC(C)(C)c1cc(O)ccc1O`, the Potency is 39.8 µM (active).

As for `C=CCN=C=S`, the Potency result was “inactive”.

Consider `C[C@]12CCC(=O)C[C@@H]1CC[C@@H]1[C@@H]2CC[C@]2(C)[C@@H](O)CC[C@@H]12`, for which the Potency entry is “inactive”.

For the molecule `O=C1CCO1`, the Potency result was “inactive”.

As to `ClC=C(Cl)Cl`, the Potency entry was “inactive”.

As to `S=C=S`, the Potency result was “inactive”.

With `CC(C)Nc1ccc(Nc2ccccc2)cc1`, the Potency was 12.6 µM (active).

Regarding `Clc1ccccc1Cl`, the Potency result is “inactive”.

Turning to `O=[N+]([O-])c1ccccc1`, the Potency entry is “inactive”.

For `CCCCCCCCOC(=O)c1ccccc1C(=O)OCCCCCCCC`, the Potency entry was “inactive”.

`O=Cc1ccco1`: the Potency entry is “inactive”.

As for `CCOC(=O)c1ccccc1C(=O)OCC`, the Potency entry is “inactive”.

As to `NNC(N)=O`, the Potency result is “inactive”.

Take `ClC(Cl)(Cl)Cl`: the Potency result is “inactive”.

On to `[O]=[Cd]`, for which the Potency entry is “inactive”.

In the case of `Oc1cc(Cl)c(Cl)cc1Cl`, the Potency entry was “inactive”.

Consider `COc1ccc2c(c1OC)C(=O)OC2C1c2cc3c(cc2CCN1C)OCO3` (stereo not drawn), for which the Potency result was “inactive”.

`CC(C)CCON=O`: the Potency entry was “inactive”.

In the case of `[Cl-].[Cl-].[Hg+2]`, the Potency is 0.794 µM (active).

As for `C[C@H]1CC[C@@H]2[C@@H](C)[C@H]3[C@H](C[C@H]4[C@@H]5CC=C6CC(O[C@@H]7O[C@H](CO)[C@H](O)[C@H](O[C@@H]8O[C@H](CO)[C@@H](O)[C@H](O)[C@H]8O)[C@H]7O[C@H]7O[C@@H](C)[C@H](O)[C@@H](O)[C@H]7O)CC[C@]6(C)[C@H]5CC[C@]34C)N2C1` (stereo partly drawn), the Potency result is “inactive”.

As to `O=C1C2CC=CCC2C(=O)N1SC(Cl)(Cl)Cl` (stereo not drawn), the Potency was 2 µM (active) and 5.01 µM (active).

For the molecule `[O]=[Cr](=[O])([OH])[O][Cr](=[O])(=[O])[OH]`, the Potency was 12.6 µM (active) and 6.31 µM (active).

`O=C/C=C/c1ccccc1`: the Potency result is “inactive”.

On to `C[C@H]1CCC[C@H](O)CCCCCc2cc(O)cc(O)c2C(=O)O1`, for which the Potency result is “inactive”.

Take `COC1=CC(=O)O[C@@H](/C=C/c2ccccc2)C1`: the Potency result was “inactive”.

On to `O=C(O)C(Cl)(Cl)Cl`, for which the Potency entry is “inactive”.

As to `O=CC=O`, the Potency result was “inactive”.

`CCCCCl`: the Potency entry was “inactive”.

The record behind these values is PubChem BioAssay (NCATS).
